# Source: PubChem BioAssay (NCI)
# The panel holds about 83,000 compounds, 20% with a hit somewhere; the sample as a whole holds those more often.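 Note: values are percent growth. 100 is the growth of untreated cells, values between 100 and 0 indicate rising inhibition; between -100 and 0 indicates cell death.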 Values without a mark were called inactive. Activity calls are given as the source filed them. The calls were made as follows: active = growth percent below 10; inactive = the rest.
# System: K-562 leukemia
# Experiment: NCI-60 one-dose screen, 48 h (100 = growth as untreated, 0 = no growth, -100 = all killed)
# Conditions: 10 µM
row,Structure (SMILES),growth
1,Nc1nc(-c2ccccc2)cc(-c2cc3ccccc3nc2Cl)n1,20%
2,Cc1cccc2cc(-c3cc(-c4ccccc4)nc(=O)[nH]3)c(Cl)nc12,44.3%
3,NC1=NC(c2ccccc2Cl)N=C(Nc2nn[nH]n2)N1 (stereo unspecified),100%
4,Cc1ccc(-c2cc(-c3cc4ccccc4nc3Cl)[nH]c(=O)n2)cc1,1.33% (active)
5,O=C1Nc2cc(Cl)ccc2/C1=C/c1cccc(OCc2ccccc2)c1,5.55% (active)
6,O=C1Nc2ccc(Cl)cc2/C1=C/c1cccc(OCc2ccccc2)c1,10.3%
7,O=C1Nc2ccc(Cl)cc2/C1=C/c1ccc(OCc2ccc(Br)cc2F)cc1,40.7%
8,O=c1[nH]n(C(=S)N/N=C/c2ccc(F)cc2)c(=O)c2ccccc12,11.2%
9,O=C1Nc2cc(Cl)ccc2/C1=C/c1ccc(OCc2ccc(Br)cc2F)cc1,9.64% (active)
10,CN1CCc2c(sc3ncnc(N/N=C/c4cn(-c5ccccc5)nc4-c4ccc(Br)cc4)c23)C1,18.5%
11,COc1ccc(C=CC(=O)c2ccc(-n3c(C)nc4c(cnn4-c4ccccc4)c3=O)cc2)cc1,12.4%
12,O=C1Nc2cc(Cl)ccc2/C1=C/c1cccc(OCc2ccc(Br)cc2F)c1,1.92% (active)
13,O=C1Nc2ccc(F)cc2/C1=C/c1cccc(OCc2ccccc2)c1,6.34% (active)
14,O=C(CSc1ccc(-c2ccc(Cl)cc2)nn1)Nc1ccc(Cl)c(C(F)(F)F)c1,9.36% (active)

# System: MALME-3M melanoma
# Experiment: as above
# Conditions: 10 µM
row,Structure (SMILES),growth
1,Cc1cccc2cc(-c3cc(-c4ccccc4)nc(=S)[nH]3)c(Cl)nc12,61%
2,Cc1ccc(/C=C(\C#N)n2nnc3c(F)cccc32)cc1,34.7%
3,COc1ccc2nc(Cl)c(-c3cc(-c4ccccc4)nc(=S)[nH]3)cc2c1,45.3%
4,Cc1ccc(C(=O)Nc2ccc(-n3c(C)nc4c(cnn4-c4ccccc4)c3=O)cc2)cc1,67.7%
5,Cc1ccc(-c2ccc(SCC(=O)Nc3ccc(Cl)c(C(F)(F)F)c3)nn2)cc1,38.7%
6,O=C(COc1ccc(NC(=O)Nc2ccc(Cl)cc2)cc1)N=Nc1c(O)[nH]c2ccc([N+](=O)[O-])cc12,12.1%
7,Cc1nn(-c2ccccc2)c2ncn(CC(=O)N/N=C/c3c[nH]c4ccccc34)c(=O)c12,69%
8,S=c1nc(-c2ccccc2)cc(-c2cc3ccccc3nc2Cl)[nH]1,66.4%
9,Cc1ccc(C(=O)NCCCNc2nc(Nc3ccc(N4CCN(C)CC4)cc3)nc3ccsc23)cc1,-94.8% (active)
10,COc1ccc2nc(Cl)c(-c3cc(-c4ccccc4)nc(N)n3)cc2c1,61%
11,COc1cc(Cn2c(C(F)(F)F)cc3c(Cl)ncnc32)ccn1,71.2%
12,O=C1CCC(N2Cc3c(NCc4ccc(-c5ccccc5)cc4)cccc3C2=O)C(=O)N1 (stereo unspecified),15.2%
13,O=c1nc(-c2ccccc2)cc(-c2cc3ccccc3nc2Cl)[nH]1,54.9%
14,Cc1nc2c(cnn2-c2ccccc2)c(=O)n1-c1ccc(NC(=O)c2ccc(F)cc2)cc1,68.4%
15,O=C(c1ccc([N+](=O)[O-])c([N+](=O)[O-])c1O)n1[nH]c(=O)c2ccccc2c1=O,71.7%
16,Cc1ccc(-c2cc(-c3cc4ccccc4nc3Cl)[nH]c(=S)n2)cc1,46%
17,COc1ccc2nc(Cl)c(-c3cc(-c4ccccc4)nc(=O)[nH]3)cc2c1,83.3%
18,O=C(NO)c1ccc(CNc2nc(-c3ccccc3)c3ccccc3n2)cc1,-34.4% (active)
19,Cc1ccc(NC(=O)c2ccc(-n3c(=O)[nH]c4ccccc4c3=O)cc2)cc1,84.8%

row,Structure (SMILES),growth
1,Nc1nc(-c2ccccc2)cc(-c2cc3ccccc3nc2Cl)n1,88.4%
2,C=C1CC[C@H](C(=C)C)[C@H]2C=C(C)C(=O)C3=C(C(=O)[C@@](C)(O)C3)[C@H]12,-79.1% (active)
3,Cc1cccc2cc(-c3cc(-c4ccccc4)nc(=O)[nH]3)c(Cl)nc12,96.6%
4,Cc1ccc(C(C)C)cc1NC(=O)c1ccccc1O,9.96% (active)
5,O=C(Nc1ccccc1)Nc1nc2ccccc2s1,-10.2% (active)
6,NC1=NC(c2ccccc2Cl)N=C(Nc2nn[nH]n2)N1 (stereo unspecified),101%
7,C=C(C)[C@@H]1CC[C@]2(C)[C@H](CC=C3[C@@H]4CC(C)(C)CC[C@]4(C(=O)N4CCOCC4)CC[C@]32C)[C@@]1(C)CCCN,-93.8% (active)
8,Cc1ccc(-c2cc(-c3cc4ccccc4nc3Cl)[nH]c(=O)n2)cc1,38.5%
9,O=C1Nc2cc(Cl)ccc2/C1=C/c1cccc(OCc2ccccc2)c1,7.06% (active)
10,O=C1Nc2ccc(Cl)cc2/C1=C/c1cccc(OCc2ccccc2)c1,45.8%
11,O=C1Nc2ccc(Cl)cc2/C1=C/c1ccc(OCc2ccc(Br)cc2F)cc1,19.2%
12,O=c1[nH]n(C(=S)N/N=C/c2ccc(F)cc2)c(=O)c2ccccc12,80.4%
13,O=C1Nc2cc(Cl)ccc2/C1=C/c1ccc(OCc2ccc(Br)cc2F)cc1,-69.5% (active)
14,CN1CCc2c(sc3ncnc(N/N=C/c4cn(-c5ccccc5)nc4-c4ccc(Br)cc4)c23)C1,29.5%
15,COc1ccc(C=CC(=O)c2ccc(-n3c(C)nc4c(cnn4-c4ccccc4)c3=O)cc2)cc1,60.6%
16,O=C1Nc2cc(Cl)ccc2/C1=C/c1cccc(OCc2ccc(Br)cc2F)c1,33.8%
17,O=C1Nc2ccc(F)cc2/C1=C/c1cccc(OCc2ccccc2)c1,32.3%
18,O=C(CSc1ccc(-c2ccc(Cl)cc2)nn1)Nc1ccc(Cl)c(C(F)(F)F)c1,54.1%
